# Results published in PubChem BioAssay (Tox21).
# Inconclusive results are not listed. A call without a number means that no potency is given here. More than one record can exist for a structure, and the calls need not agree. Active and inactive are the calls of the source. Calls come from the whole dose curve.
# Biological target: 5-hydroxytryptamine receptor 2A (Homo sapiens) (UniProt P28223)
# Assay: 5-hydroxytryptamine receptor 2A (HTR2A) small molecule agonists, cell-based qHTS assay (AID 1963587); note: nearly all actives have a fitted effect of over 30% in size
# Conditions: HTR2A-CHO cells, calcium flux fluorescence, agonist mode; series mostly up to 76.8 µM
# Method in brief: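 HTR2A-CHO cells, plated 18 h at 37 C/5% CO2, dye-loaded 1 h at 37 C; compounds in DMSO added by pin tool (agonist mode). Intracellular calcium flux read as kinetic fluorescence on FDSS over 2 min at 1 s intervals.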
# Potency is the fitted concentration of half-maximal effect.
# Chain of 5-hydroxytryptamine receptor 2A (Homo sapiens) (P28223 whole entry, looked up): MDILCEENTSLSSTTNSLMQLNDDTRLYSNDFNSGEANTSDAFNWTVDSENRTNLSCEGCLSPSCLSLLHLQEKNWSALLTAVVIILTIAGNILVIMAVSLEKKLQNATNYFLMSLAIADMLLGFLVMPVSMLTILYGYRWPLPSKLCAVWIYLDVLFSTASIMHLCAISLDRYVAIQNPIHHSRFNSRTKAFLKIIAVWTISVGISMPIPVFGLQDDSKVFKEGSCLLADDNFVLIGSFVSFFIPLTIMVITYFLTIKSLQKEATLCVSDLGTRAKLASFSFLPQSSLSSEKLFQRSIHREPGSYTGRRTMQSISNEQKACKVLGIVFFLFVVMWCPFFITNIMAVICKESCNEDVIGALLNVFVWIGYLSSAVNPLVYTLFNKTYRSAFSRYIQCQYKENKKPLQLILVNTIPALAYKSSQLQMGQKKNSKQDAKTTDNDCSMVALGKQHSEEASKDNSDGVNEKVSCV
row,SMILES,Potency
1,CC(C)c1ccc(OP(=O)(Oc2ccc(C(C)C)cc2)Oc2ccc(C(C)C)cc2)cc1,inactive
2,Clc1cccc(Cl)c1,inactive
3,ClC(Cl)c1ccccc1,inactive
4,O=P(OCC(Br)CBr)(OCC(Br)CBr)OCC(Br)CBr (stereo not drawn),inactive
5,Clc1cccc(C(Cl)(Cl)Cl)n1,inactive
6,COP(=O)(NC(C)=O)SC (stereo not drawn),inactive
7,CC(C)N1C(=O)c2ccccc2NS1(=O)=O,inactive
8,CCCCn1cc[n+](C)c1,inactive
9,COP(=O)(OC)OC,55.4 µM (active) and inactive
10,CCOP(=S)(OCC)Oc1nc(Cl)c(Cl)cc1Cl,inactive
11,CCCCCCCCCCCCCCCl,inactive
12,O=C(NC(=O)c1ccccc1Cl)Nc1ccc(OC(F)(F)F)cc1,inactive
13,c1ccc(C2CO2)cc1 (stereo not drawn),inactive
14,ClCCOCCCl,inactive
15,CN=C=O,inactive
16,CC(O)CCO (stereo not drawn),inactive
17,CCCCON=O,inactive
18,C=CC(Cl)CCl (stereo not drawn),inactive
19,CN(CCCC(=O)c1cccnc1)N=O,inactive
20,CN(C)c1ccc(N=O)cc1,inactive
21,Cc1ccc(N)c(C)c1,inactive
22,N#CCCCCC#N,inactive
23,C[C@H]1O[C@H](OC2[C@@H](O)[C@@H](O)C(O)[C@H](O)[C@H]2O)[C@@H](N)C[C@@H]1N=C(N)C(=O)O (stereo partly drawn),inactive
24,CCC(C)c1ccc(O)cc1 (stereo not drawn),inactive
25,CCCCC(CC)C(=O)Cl (stereo not drawn),inactive
26,O=C(CCl)c1ccc(Cl)cc1Cl,inactive
27,O=c1[nH]c2ccccc2n1C1CCN(CCCC(c2ccc(F)cc2)c2ccc(F)cc2)CC1,inactive
28,O=P(Oc1ccccc1)(Oc1ccccc1)Oc1ccccc1,inactive
